# Test system: PPARg:RXRa (NR concentration 180 nM, RXRa partner concentration 90 nM)
# Assay: PBM binding z-score (relative to random genomic background probes); higher = stronger binding; sequences stand for … in GC…GCGATTGACAGCGTAGAATGAAGG
# Procedure, shortened: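 Regression normalization was applied to scanned fluorescence from custom Agilent 4×180K protein-binding microarrays. Before scanning, arrays were incubated 1 h with ligand-free nuclear receptor dimers, and binding was detected with antibodies against each partner (one per run). Binding z-scores use the random background probes as reference.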
row,Sequence,PBM binding z-score
1,CAAACTAGGACAAGAGGTCAAAGTCCGCTTCCCG,5.75
2,GGAACAAGGGCAAAGTTGATAGCATCTGTCGACG,5.8
3,ACTTACGGGTCAAAGAGGTTATAGCACGCGTATA,5.28
4,CCGACTGGGGCATAAGGTTACCAGAAGCCAGCCC,2.27
5,ACTATTAGTTGAGACGAGAGCAACCGATAGGTTG,0.493
6,TCGAGTAGGTTAGTCAGGGCATTCAGCCAACATA,0.0481
7,TCGAGTAGGTGAGGGGCATTCAGAATGGCGTCGA,1.99
8,ATATGTAGGTTAAGGTTCATTCAGGTTGGTTCGC,10.6
9,AGAATGAGGTTATTCGTAGATCAGGGAAGAAAGT,1.64
10,GCGACTGGGGCACAGCAGGTTACCATAAGGTTGG,1.75
11,GGAACGCGGGCATTCGAGTTGATAGCATGGCGAT,-0.044
12,CCTACTGGGCTACGAAAGGTCATTGATTCAGTGA,2.77
13,ACTTACCGGTCAACGAGGTTATAGCACGCGTATA,1.3
14,CTCGAAAGGTCGTGCTCAGGTGAGGATACCAAAC,2.79
15,GCTATGAGTTGAAAGGGCAACCGAATGATTCTCG,2.75
16,ATTTGTAGGTTAAGGGTCATTCAGGTTGGTTCGC,11.5
17,TATTGTAGATCAAGCAGGTTAAGAAAGCCTGAGT,-0.08
18,CGTCATAGTTCAACTAAGGTAACGTAAAGCACGC,1.66
19,TGTCAAAGTTCAAAGGTAACCTAAGTATCCACAC,8.74
20,CGTCCATGGTCAGAGAGGTCAGTGAATGCCGAGT,0.301
21,ACTCGGAGGACAAAGGTCAGAGGTACGCCAGTGA,7.26
22,CTCGAAAGGTCGGTTTAGGTGAGTATACGGATAA,0.282

# — the supplement of paper PMC6555819
